The supplement of paper PMC7530171
Where a name gives a salt, the structure may show the parent alone. ± gives the standard deviation.

Tested on: THP-1
Test: THP-1 cell loss relative to DMSO control; higher = more host cell loss (toxicity); extreme values may be limits of the assay
Conditions: 10 µM; 4 days; infection: M. tuberculosis H37Rv
Experimental: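 OICR kinase inhibitor library screened in duplicate at 10 uM against M. tuberculosis-infected THP-1 macrophages, 4 days at 37 C. THP-1 cell loss (cytotoxicity or loss of adherence) was quantified from Hoechst-stained nuclei counts by high-content imaging and normalised to the 1% DMSO control; 100 = complete loss of host cells.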

SMILES	THP-1 cell loss [%]
CN(c1ccccc1CNc1nc(Nc2ccc3c(c2)CC(=O)N3)ncc1C(F)(F)F)S(C)(=O)=O	100
O=C1c2ccc(O)c(O)c2C(=O)c2c(O)ccc(O)c21 [Quinalizarin]	4.66 ± 6.6
CN(C)CC(C)(C)CNc1nn2c(-c3ccccc3)nnc2cc1C1CCC1	18.4 ± 1.3
CSc1cccc(Nc2ncc3cc(-c4c(Cl)cccc4Cl)c(=O)n(C)c3n2)c1	100
Cc1[nH]c(/C=C2\C(=O)Nc3ccc(S(=O)(=O)Cc4c(Cl)cccc4Cl)cc32)c(C)c1C(=O)N1CCC[C@@H]1CN1CCCC1	19.1 ± 12
Cc1ccc(F)c(NC(=O)Nc2ccc(-c3cccc4[nH]nc(N)c34)cc2)c1	84.1 ± 22
Cc1cc(Nc2cc(C)c(C#N)c(NC(C)CCCC(C)(C)O)n2)n[nH]1 (configuration not stated) [TC-A 2317 hydrochloride]	19.1 ± 1
CNC(=O)c1cc(Oc2ccc(NC(=O)Nc3ccc(Cl)c(C(F)(F)F)c3)cc2)ccn1 [Sorafenib]	100
Cc1ccc2nc(NCCN)c3ncc(C)n3c2c1	100
Nc1ncnc2c1c(-c1cccc(OCc3ccccc3)c1)cn2C1CC(CN2CCC2)C1 (configuration not stated)	18.9 ± 6
NC(=O)Nc1sc(-c2ccc(F)cc2)cc1C(N)=O	76.1 ± 3
O=S(=O)(NCCNC/C=C/c1ccc(Br)cc1)c1cccc2cnccc12 [H 89 dihydrochloride]	10 ± 2.1
Cc1cc2c(F)c(Oc3ncnn4cc(OC[C@@H](C)O)c(C)c34)ccc2[nH]1 [Brivanib]	25.4 ± 0.91
CCCS(=O)(=O)Nc1ccc(F)c(C(=O)c2c[nH]c3ncc(-c4ccc(Cl)cc4)cc23)c1F	100
Cc1c[nH]c(/C=C2\C(=O)Nc3ccccc32)c1CCC(=O)O	10.8 ± 15
COc1cc2ncnc(Nc3ccc(O)c(Br)c3)c2cc1OC	15.2 ± 1.4
CC(C)[C@H](CO)Nc1nc(Nc2cccc(Cl)c2)c2ncn(C(C)C)c2n1 [Purvalanol A]	100
Cc1nc(N)sc1-c1ccnc(Nc2ccc(N3CCOCC3)cc2)n1	74.97 ± 0.66
CN1CC[C@H](c2c(O)cc(O)c3c(=O)cc(-c4ccccc4Cl)oc23)[C@H](O)C1 [Alvocidib]	100

SMILES	THP-1 cell loss [%]
Cc1nc2sccn2c(=O)c1CCN1CCC(=C(c2ccccc2)c2ccc(F)cc2)CC1	0
C/C(=N\N=C(N)N)c1ccc(NC(=O)Nc2ccc(/C(C)=N/N=C(N)N)cc2)cc1	3.54 ± 5
CN(C)c1cc2c(Nc3ccc4c(cnn4Cc4ccccc4)c3)ncnc2cn1	62.6 ± 18
CC(C)CC(=O)Nc1n[nH]c2c1CN(C(=O)C1CCN(C)CC1)C2(C)C	100
CC[C@@H]1C(=O)N(C)c2cnc(Nc3ccc(C(=O)N[C@H]4CC[C@H](N5CCN(CC6CC6)CC5)CC4)cc3OC)nc2N1C(C)C	100
O=C(NOC[C@H](O)CO)c1ccc(F)c(F)c1Nc1ccc(I)cc1F	100
O=C(NC[C@H](O)CO)c1ccncc1Nc1ccc(I)cc1F	100
COc1ccc(C(=O)Nc2sc3c(c2C(N)=O)CCCC3)cc1OC	100
Cc1ccc([N+](=O)[O-])cc1S(=O)(=O)N(C)/N=C/c1cnc2ccc(Br)cn12 [PIK-75 hydrochloride]	100
O=C1C(Cl)=C(NCCN2CCOCC2)C(=O)c2ncccc21	93.7 ± 8.8
Cn1cnc2c(NCc3ccccc3)nc(NCCO)nc21 [Olomoucine]	3.14 ± 4.4
Cn1c(Nc2ccc(C(F)(F)F)cc2)nc2cc(Oc3ccnc(-c4ncc(C(F)(F)F)[nH]4)c3)ccc21	100
NC(=O)c1ccc(-c2nc(-c3ccc4c(c3)OCCO4)c(-c3ccccn3)[nH]2)cc1	43.2 ± 50
O=C(Nc1c[nH]nc1-c1nc2ccc(CN3CCOCC3)cc2[nH]1)NC1CC1	100
CC#CC(=O)Nc1cc2c(Nc3ccc(F)c(Cl)c3)ncnc2cn1	89.9 ± 14
C[S+]([O-])c1ccc(-c2nc(-c3ccc(F)cc3)c(-c3ccncc3)[nH]2)cc1 (configuration not stated)	22.7 ± 8.7
COc1cc2c(N3CCN(C(=O)Nc4ccc(OC(C)C)cc4)CC3)ncnc2cc1OCCCN1CCCCC1	4.46 ± 6.3
Cn1cc(C2=C(c3cn(CCCSC(=N)N)c4ccccc34)C(=O)NC2=O)c2ccccc21 [Ro-31-8220 mesylate]	100
